CYP2C19 activ = activators of human cytochrome P450 2C19; P33261; recombinant CYP2C19, luciferin-H EGE luminescence; active compounds read high; 0 = fully inhibited enzyme, 1 = untreated enzyme; activation factor at 5 µM; 96,000 tested, under 10 active; AID 1025;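 active = activation factor of at least 2 at 5 µM in the primary screen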;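 also: 0 = wells with 2.5 mM tranylcypromine and 1 = vehicle-only wells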
CYP2C9 activ = CYP2C9 (human) activation | recombinant CYP2C9, luciferin-H conversion, luminescence; active compounds read high; factor 1 = untreated enzyme, 0 = blocked | 1.4% of 96,000 active | P11712 | activation factor at 5 µM;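 active = activation factor of 2 or more for CYP2C9 at a 5 µM dose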;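 also: 0 = sulfaphenazole-blocked wells and 1 = vehicle-only wells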
CYP2C9 inhib = blocks human cytochrome P450 2C9; CYP2C9 Supersomes, luciferin-H conversion, luminescence; inhibition, % at 5 µM; 20% of 96,000 active; AID 777;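 active = blocking of liver enzyme CYP2C9 beyond about 50% at 5 µM, limit read from the data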
PLAP act = human PLAP activation. purified PLAP enzyme, luminescent substrate read-out; active compounds read high. activation fold at 20 µM. 1.2% of 96,000 active. AID 696; in the data active = activation fold above about 2
Target sequence (P05187 whole entry, looked up): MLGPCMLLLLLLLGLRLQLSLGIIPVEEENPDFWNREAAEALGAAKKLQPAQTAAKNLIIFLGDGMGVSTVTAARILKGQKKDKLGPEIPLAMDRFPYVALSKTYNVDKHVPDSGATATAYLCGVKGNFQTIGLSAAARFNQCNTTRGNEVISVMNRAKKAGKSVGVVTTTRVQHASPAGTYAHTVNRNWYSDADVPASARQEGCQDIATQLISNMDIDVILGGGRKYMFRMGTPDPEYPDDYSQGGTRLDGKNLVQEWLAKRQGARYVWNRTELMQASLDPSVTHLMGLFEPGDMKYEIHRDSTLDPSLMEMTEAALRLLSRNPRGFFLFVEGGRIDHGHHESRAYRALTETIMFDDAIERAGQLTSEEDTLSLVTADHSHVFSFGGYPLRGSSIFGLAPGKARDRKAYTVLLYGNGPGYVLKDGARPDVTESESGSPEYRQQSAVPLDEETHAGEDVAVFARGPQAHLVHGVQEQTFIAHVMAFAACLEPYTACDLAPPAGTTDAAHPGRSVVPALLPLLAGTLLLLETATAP
CYP2C19 inhib = inhibitors of human CYP2C19; inhibition, % at 5 µM; 21% of 96,000 active; P33261; CYP2C19 Supersomes, luciferin-H EGE luminescence, 30 min; AID 778;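 active = CYP2C19 inhibition above a set limit at 5 µM in the primary screen, cut at about 50% in these data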;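 also: plate controls were negative control wells for no effect and 2.5 mM tranylcypromine positive control for full effect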
The depositor's hits bear a star; . = no result shown. Sampled rows, rich in hits. Any-hit rate of the full collection: about 31%.

SMILES	CYP2C19 activ	CYP2C9 activ	CYP2C9 inhib	PLAP act	CYP2C19 inhib
COc1ccc(-c2noc(C3CCCN(C(=O)c4ccccc4OC)C3)n2)cc1OC (stereo unspecified)	1	0.8	17.4	1.6	4.9
CCCc1cc(C(=O)NCc2cccnc2)no1	0.4	0.9	14.6	1	59.3*
COc1c(C(C)C)cc(NC(C)=O)cc1C(C)C	0.1	0.7	25.1	1.2	88.7*
COC(=O)CN(c1nc(C)cc(OC)n1)S(=O)(=O)c1ccc(C)cc1	0.7	0.8	17.9	0.9	25.6
Cc1ccc2cc(CN(Cc3ccc4c(c3)OCO4)Cc3nnnn3Cc3ccco3)c(=O)[nH]c2c1	0.2	0.2	84.5*	1.6	80.1*
CCOc1ccc(NS(=O)(=O)c2ccc3c(c2)oc(=O)n3C)cc1	0.9	0.8	24.7	1	6.6
O=c1cc2[nH]c3ccccc3c(=O)n2nc1-c1ccccc1	0.6	0.3	71.1*	0.9	37.2
O=C(NCc1ccc2c(c1)OCO2)c1cccc(F)c1	0	0.3	66.3*	0.6	99.4*
COc1ccc(C2C3=C(CC(C)(C)CC3=O)Oc3ncn(CCO)c(=N)c32)cc1OC (stereo unspecified)	0.9	0.6	40.2	1.6	12.1
O=C1CC(c2ccccc2)CC(O)=C1C=NCCN1CCN(C(=S)Nc2cccc(Cl)c2)CC1 (stereo unspecified)	0.3	0.5	47.2	1.5	72.3*
Cc1cccc(C)c1NC(=O)CN1C(=O)S/C(=C\c2cccn2-c2cccc(C(=O)O)c2)C1=O	1	0.1	85.6*	1.6	3.2
Cc1cc(C(C)c2ccccc2)c(O)c(CN2CCOCC2)c1C (stereo unspecified)	0.8	0.8	23.7	1.4	21.8
CCNS(=O)(=O)c1ccc(Br)c(OC)c1	0.7	2.2*	-115.7	0.8	29.3
CCCc1cc(=O)[nH]c(SCC(=O)N(CC)C2CCS(=O)(=O)C2)n1 (stereo unspecified)	1	0.8	23.0	1.1	3.8
Cc1nc(SCC(=O)c2ccccc2)c(C#N)c(-c2ccco2)c1C(=O)NCc1ccco1	0.5	0.2	79.1*	1.4	45.1
O=c1c2ccccc2nc2n1CC/C2=C/N1CCN(c2cccc(C(F)(F)F)c2)CC1	0.9	1.2	-15.9	0.9	8.2
COC(=O)c1ccc(COc2ccc3c(C)c(C)c(=O)oc3c2)o1	0.8	0.8	19.7	1	15.5
CCn1c(SCC(=O)NCC2CCCO2)nnc1-c1c[nH]c2ccccc12 (stereo unspecified)	0.9	1.6	-58.6	1.1	12.3
COc1ccc(N(CC(=O)NCc2ccco2)S(C)(=O)=O)cc1Cl	0.3	1.2	-20.1	1.4	66.2*
COc1ccc(C(=O)NCCNC(=O)c2cc(OCC(F)(F)F)ccc2OCC(F)(F)F)cc1	1	0.9	10.5	0.9	-2.8
CCC(=O)NCCc1c[nH]c2ccccc12	0.9	1.1	-8.4	0.9	11.8
CCNC(=O)Nc1cc2nc(C)n(Cc3ccc(Br)cc3)c2nc1C	0.2	0.7	30.0	1.8	80.5*
Cc1ccc(C)c2[nH]c(=O)c(CN(CCN3CCOCC3)Cc3nnnn3CC3CCCO3)cc12 (stereo unspecified)	1.1	1.1	-13.6	1.6	-5.6
Cc1cc(C)n(-c2nnc(C)n2/N=C/c2ccccc2O)n1	0.8	0.9	9.3	1	16.1
CSc1nc2sc(-c3ccccc3)cc2c(=O)n1N	0.3	0.2	77.6*	1	69.0*
SMILES	CYP2C19 activ	CYP2C9 activ	CYP2C9 inhib	PLAP act	CYP2C19 inhib
COc1ccc(C)cc1NC(=O)CSc1nnc(-c2ccc(C)cc2)o1	0.9	0.8	20.1	1	8.9
O=C(CN(C(=O)CNS(=O)(=O)c1ccccc1)c1ccc2c(c1)OCCO2)NCc1ccco1	0.7	0.8	23.5	1	30.7
CCCc1cc(C(=O)Nc2cccc(Cl)c2)no1	0.3	0.9	8.5	0.7	66.1*
Cc1ccc(-n2ncc3c2ncn2c(C)nnc32)cc1C	1	0.8	16.2	0.9	-1.7
CN(C)c1ccc(N/C=C/C(=O)c2ccc(F)cc2)cc1	0.3	0.9	5.1	0.8	69.2*
O=S(=O)(Nc1ccc2nc(C(F)(F)F)[nH]c2c1)c1ccccc1	0	0.2	81.2*	1.1	100.4*
COc1ccc(-c2csc(Cc3nnc(N4CCOCC4)n3-c3ccccc3)n2)cc1	1.2	0.9	12.2	1.6	-17.6
CCOc1ccc(N(CC(=O)NCc2ccccc2OC)S(C)(=O)=O)cc1	0.8	0.9	13.5	1.3	21.0

Compound activity as filed in PubChem BioAssay.
